# In PubChem BioAssay AID1159580 (chemical genetic matrix, 2015):
# The whole screen tested about 5,500 compounds, of which about 2,000 (36%) were called active. About 18% were inconclusive and are not listed. This is one part of the list. Values without a mark were called inactive. No stated cut-off is given here; in the data, active means normalized growth mostly below about 0.91 (no sharp cut-off); inconclusive means no clear call, values can overlap the other calls; inactive means mostly above about 0.92.
# Experiment: chemical genetic growth profiling, strain panel (AID 1159580);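 further: tested at 20 µM; growth read once vehicle control cultures reached saturation at 30 °C; 1 = growth at the plate median or of vehicle wells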
# Conditions: S. cerevisiae deletion strains, growth OD
structure (smiles),measurement,setting,value
O=C(Nc1cccc(Cl)c1)O/N=C1\CCCc2occc21,normalized growth,"locus YAR019C, strain CDC15, stronger effect = lower value",0.937
same,normalized growth,"locus YBL105C, strain PKC1, stronger effect = lower value",0.952
same,normalized growth,"locus YBR135W, strain CKS1, stronger effect = lower value",0.936
same,normalized growth,"locus YBR136W, strain MEC1, stronger effect = lower value",0.939
same,normalized growth,"locus YBR160W, strain CDC28, stronger effect = lower value",0.943
same,normalized growth,"locus YDL017W, strain CDC7, stronger effect = lower value",0.949
same,normalized growth,"locus YDL028C, strain MPS1, stronger effect = lower value",0.933
same,normalized growth,"locus YDL101C, strain DUN1, stronger effect = lower value",0.965
same,normalized growth,"locus YDL108W, strain KIN28, stronger effect = lower value",0.929
same,normalized growth,"locus YDL132W, strain cdc53, stronger effect = lower value",0.917
same,normalized growth,"locus YDL214C, strain PRR2, stronger effect = lower value",0.809
same,normalized growth,"locus YDR052C, strain DBF4, stronger effect = lower value",0.964
same,normalized growth,"locus YDR054C, strain cdc34, stronger effect = lower value",0.927
same,normalized growth,"locus YDR226W, strain ADK1, stronger effect = lower value",0.945
same,normalized growth,"locus YDR477W, strain SNF1, stronger effect = lower value",0.798
same,normalized growth,"locus YER123W, strain YCK3, stronger effect = lower value",0.759
same,normalized growth,"locus YER133W, strain GLC7, stronger effect = lower value",0.789
same,normalized growth,"locus YFL009W, strain cdc4, stronger effect = lower value",0.925
same,normalized growth,"locus YFL029C, strain CAK1, stronger effect = lower value",0.941
same,normalized growth,"locus YFR003C, strain YPI1, stronger effect = lower value",0.937
same,normalized growth,"locus YFR019W, strain FAB1, stronger effect = lower value",0.944
same,normalized growth,"locus YFR028C, strain CDC14, stronger effect = lower value",0.935
same,normalized growth,"locus YGR040W, strain KSS1, stronger effect = lower value",0.83
same,normalized growth,"locus YGR052W, strain FMP48, stronger effect = lower value",0.8
same,normalized growth,"locus YGR092W, strain DBF2, stronger effect = lower value",0.69
same,normalized growth,"locus YHR030C, strain SLT2, stronger effect = lower value",0.649 (active)
same,normalized growth,"locus YHR079C, strain IRE1, stronger effect = lower value",0.667
same,normalized growth,"locus YHR082C, strain KSP1, stronger effect = lower value",0.752
same,normalized growth,"locus YHR205W, strain SCH9, stronger effect = lower value",0.659
same,normalized growth,"locus YIL147C, strain SLN1, stronger effect = lower value",0.943
same,normalized growth,"locus YJL095W, strain BCK1, stronger effect = lower value",0.671
same,normalized growth,"locus YJL128C, strain PBS2, stronger effect = lower value",0.954
same,normalized growth,"locus YJL157C, strain FAR1, stronger effect = lower value",0.842
same,normalized growth,"locus YJR016C, strain ILV3, stronger effect = lower value",0.931
same,normalized growth,"locus YJR066W, strain TOR1 (second series), stronger effect = lower value",0.86
same,normalized growth,"locus YJR066W, strain TOR1, stronger effect = lower value",0.742
same,normalized growth,"locus YKL048C, strain ELM1, stronger effect = lower value",0.899
same,normalized growth,"locus YKL067W, strain YNK1, stronger effect = lower value",0.817
same,normalized growth,"locus YKL101W, strain HSL1, stronger effect = lower value",0.829
same,normalized growth,"locus YKL193C, strain SDS22, stronger effect = lower value",0.926
same,normalized growth,"locus YKL203C, strain TOR2, stronger effect = lower value",0.792
same,normalized growth,"locus YLR113W, strain HOG1, stronger effect = lower value",0.613 (active)
same,normalized growth,"locus YLR133W, strain CKI1, stronger effect = lower value",0.843
same,normalized growth,"locus YLR403W, strain SFP1, stronger effect = lower value",0.748
same,normalized growth,"locus YML070W, strain DAK1, stronger effect = lower value",0.788
same,normalized growth,"locus YMR001C, strain CDC5, stronger effect = lower value",0.935
same,normalized growth,"locus YMR205C, strain PFK2 (second series), stronger effect = lower value",0.831
same,normalized growth,"locus YMR277W, strain FCP1, stronger effect = lower value",0.932
same,normalized growth,"locus YNL006W, strain LST8, stronger effect = lower value",0.939
same,normalized growth,"locus YNL020C, strain ARK1, stronger effect = lower value",0.828
same,normalized growth,"locus YNL161W, strain CBK1, stronger effect = lower value",0.945
same,normalized growth,"locus YNL183C, strain NPR1, stronger effect = lower value",0.652
same,normalized growth,"locus YNL207W, strain RIO2, stronger effect = lower value",0.936
same,normalized growth,"locus YNL222W, strain SSU72, stronger effect = lower value",0.929
same,normalized growth,"locus YNL307C, strain MCK1 (second series), stronger effect = lower value",0.83
same,normalized growth,"locus YOL078W, strain AVO1, stronger effect = lower value",0.923
same,normalized growth,"locus YOL136C, strain PFK27, stronger effect = lower value",0.798
same,normalized growth,"locus YOR061W, strain CKA2, stronger effect = lower value",0.85
same,normalized growth,"locus YOR119C, strain RIO1, stronger effect = lower value",0.847
same,normalized growth,"locus YOR231W, strain MKK1, stronger effect = lower value",0.672
same,normalized growth,"locus YOR329C, strain SCD5, stronger effect = lower value",0.959
same,normalized growth,"locus YPL031C, strain PHO85, stronger effect = lower value",0.741
same,normalized growth,"locus YPL153C, strain RAD53, stronger effect = lower value",0.772
same,normalized growth,"locus YPL204W, strain HRR25, stronger effect = lower value",0.773
same,normalized growth,"locus YPL209C, strain IPL1, stronger effect = lower value",0.947
same,normalized growth,"locus YPL256C, strain CLN2, stronger effect = lower value",0.631 (active)
same,normalized growth,"locus YPR025C, strain CCL1, stronger effect = lower value",0.943
same,normalized growth,"locus YPR106W, strain ISR1, stronger effect = lower value",0.944
same,normalized growth,"locus YPR111W, strain DBF20, stronger effect = lower value",0.918
same,normalized growth,"strain NNK1, stronger effect = lower value",0.927
same,normalized growth,"strain TSCII, stronger effect = lower value",0.927
